Compound activity (PubChem)
The sample as a whole holds a higher share of hits than the screen did.
AmpC inh no detg – qHTS Inhibitors of AmpC Beta-Lactamase (assay without detergent); AmpC nitrocefin hydrolysis, absorbance 480 nm, 0.0001% Triton; Potency, µM (doses to about 57.1 µM), actives largely listed as inhibitors; 330,000 tested, 0.52% active; further: nearly all actives have a fitted effect of over 20% in size
Target sequence (P00811 whole entry, looked up): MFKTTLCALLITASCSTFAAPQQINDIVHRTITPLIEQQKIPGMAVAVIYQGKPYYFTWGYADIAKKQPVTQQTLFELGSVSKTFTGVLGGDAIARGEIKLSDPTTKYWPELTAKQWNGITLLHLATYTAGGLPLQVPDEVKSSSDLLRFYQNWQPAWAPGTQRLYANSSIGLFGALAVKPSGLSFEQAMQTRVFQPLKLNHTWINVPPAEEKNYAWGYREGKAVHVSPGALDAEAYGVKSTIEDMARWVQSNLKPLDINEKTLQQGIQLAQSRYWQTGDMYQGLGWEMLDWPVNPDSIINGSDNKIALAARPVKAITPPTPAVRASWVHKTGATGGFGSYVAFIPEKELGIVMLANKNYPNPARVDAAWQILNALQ
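AmpC (5.3 nM in the dispensed reagent) in 20 mM phosphate pH 7.0 with 0.01% (detergent screen) or 0.0001% Triton X-100 was preincubated with compounds for 15 min at room temperature. Nitrocefin was then added from an 800 uM solution, and hydrolysis was followed at 480 nm.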
NS1 inh – qHTS Assay for Inhibitors of Influenza NS1 Protein Function | Potency, µM (top dose mostly 46.1 µM) | 270,000 tested, 0.4% active | AID 2326, 2010; calls by dose curve; further: actives are rising curves; nearly all actives have a fitted effect of over 50% in size
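A cell-based growth assay was used: compounds that relieve NS1-induced slow growth of budding yeast raise OD600. Assay medium was yeast nitrogen base with ammonium sulphate and -URA supplement, pH 6.0, with 2% galactose.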
AmpC detergent – qHTS Inhibitors of AmpC Beta-Lactamase (assay with detergent). AmpC hydrolysis of nitrocefin, absorbance 480 nm, 0.01% Triton. P00811. Potency, µM (titrated, usually from 114 µM), actives largely listed as inhibitors. 370,000 tested, 0.041% active; further: nearly all actives have a fitted effect of over 25% in size
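AmpC (5.3 nM in the dispensed reagent) in 20 mM phosphate pH 7.0 with 0.01% (detergent screen) or 0.0001% Triton X-100 was preincubated with compounds for 15 min at room temperature. Nitrocefin was then added from an 800 uM solution, and hydrolysis was followed at 480 nm.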
Cycloheximide cs – Cycloheximide Counterscreen for Small Molecule Inhibitors of Shiga Toxin | cell reporter, cycloheximide protein synthesis inhibition counterscreen | max response, % | 300,000 tested, 12% active | AID 2314, 2010; in the data active means max response mostly above about 13%, no sharp cut-off; inactive means mostly below about 14%; further: read at 38.3 µM for the half of the compounds with a filed dose
Shiga toxin inh – A qHTS for Small Molecule Inhibitors of Shiga Toxin; Vero cells, Shiga toxin protein synthesis inhibition reporter; inhibition, % at 38.7 µM; 290,000 tested, 9.2% active; in the data active means inhibition mostly above about 28%, no sharp cut-off; inactive means mostly below about 43%
Each line names hits and unclear results; the compound was inactive in the other large screens. Unless noted, the call rests on the fitted dose curve; in most records, active means well fitted curve in the direction sought with a large enough effect; inconclusive means small, poorly fitted or top-dose-only effect, or another doubt; inactive means no such curve, though single readings can be large; an effect the other way counts as inactive or inconclusive.

O=C(COc1ccccc1Cl)OCc1cc(=O)n2nc(C3CCCCC3)sc2n1	none (no result: AmpC inh no detg, NS1 inh, Cycloheximide cs, Shiga toxin inh)
O=C(NCCc1ccccc1)c1ccc([N+](=O)[O-])cc1	AmpC detergent inconclusive
O=C(c1ncn[nH]1)N1CCN(c2nc(-c3ccccc3)cs2)CC1	Cycloheximide cs 15
CCN(c1ncnc2c1c(-c1ccccc1)cn2-c1ccccc1)C1CCCCC1	none (no result: AmpC inh no detg, NS1 inh, Cycloheximide cs, Shiga toxin inh)
Oc1ccc(Nc2ncnc3c2oc2ccccc23)cc1	Cycloheximide cs 40, Shiga toxin inh 33
Cc1nc2nc(NC(=O)c3ccc(C(C)(C)C)cc3)[nH]n2c(=O)c1Cc1ccccc1	none (no result: AmpC inh no detg, NS1 inh, Cycloheximide cs, Shiga toxin inh)
Cc1nc(N2CCCC2)c2c(C(=O)N3CCN(c4cccc(Cl)c4)CC3)c(C)oc2n1	none (no result: AmpC inh no detg, NS1 inh, Cycloheximide cs, Shiga toxin inh)
Cc1cccc(C)c1OCc1nc2c3c(-c4ccccc4)c(-c4ccccc4)oc3ncn2n1	none (no result: AmpC inh no detg, NS1 inh, Cycloheximide cs, Shiga toxin inh)
Cc1cc(C)n(CCN(C)C(=O)CCc2nnc(-c3ccc4c(c3)OCO4)o2)n1	Cycloheximide cs 9.7
CCC(Oc1ccc(F)cc1)C(=O)Nc1cc(-c2ccc(C)cc2)no1 (stereo unspecified)	none (no result: AmpC inh no detg, NS1 inh, Cycloheximide cs, Shiga toxin inh)
Cc1cccc(NCc2nc(-c3ccccc3)no2)c1	Cycloheximide cs 36
Cc1ccc(C(=O)O)cc1NC1(c2ccccc2)C(=O)c2ccccc2C1=O	none (no result: AmpC inh no detg, NS1 inh, Cycloheximide cs, Shiga toxin inh)
COc1ccc2[nH]cc(CCNS(=O)(=O)c3ccccc3)c2c1	none
CCC(=O)Nc1ccccc1C(=O)OCC(=O)c1ccccc1	Cycloheximide cs 20, Shiga toxin inh 89
O=C1COc2ccc(C(=O)COC(=O)c3cnc(Cl)c(Cl)c3)cc2N1	none (no result: NS1 inh)
Cn1c(-c2ccc3c(c2)OCO3)cnc1N	Cycloheximide cs 13
COc1cccc(C(=O)OCCN2CCOCC2)c1	Shiga toxin inh 21
N/C(=N\N=C\c1ccc(O)cc1)c1nonc1N	Cycloheximide cs 30.0 (no result: NS1 inh)
Cc1ccc(C2CCN(C(=O)Nc3ccc(F)cc3)C2)cc1 (stereo unspecified)	AmpC detergent inconclusive, Cycloheximide cs 19, Shiga toxin inh 89 (no result: NS1 inh)
CC(C)C[C@H](NC(=O)c1[nH]cnc1C(=O)N[C@H](C)c1ccccc1)C(=O)OC(C)(C)C	none
COc1ccc2[nH]c3c(NCCC4=CCCCC4)ncnc3c2c1	AmpC detergent inconclusive, Cycloheximide cs 33, Shiga toxin inh 125 (no result: NS1 inh)
CC(=O)Nc1ccc(C(=O)NCCc2ccccc2)cc1	Cycloheximide cs 59.6, Shiga toxin inh 61.5
CCOC(=O)c1cnc2c(Cl)cc(Cl)cc2c1Nc1ccccc1OC	none (no result: AmpC inh no detg, NS1 inh, Cycloheximide cs, Shiga toxin inh)
CCCCN1CNC(=S)N(c2ccc(C(=O)OCC)cc2)C1	none
C/C(=N\Nc1ccc(Cl)c(C(=O)O)c1)c1cccc([N+](=O)[O-])c1	Cycloheximide cs 80.4, Shiga toxin inh 158.6
O=C(c1cc(COc2c(F)cccc2F)on1)N1CCC(c2ccncc2)CC1	none
COc1ccc(N(CC(=O)NCCc2ccccc2)S(=O)(=O)c2ccc(OC)c(OC)c2)cc1	none (no result: AmpC inh no detg, NS1 inh, Cycloheximide cs, Shiga toxin inh)
COc1ccc(Oc2cnc3ccccc3n2)cc1	Cycloheximide cs 30.8, Shiga toxin inh 51.2 (no result: NS1 inh)
Cc1cccc(C)c1OCc1cc(C(=O)N2CCN3CCCC3C2)no1 (stereo unspecified)	Cycloheximide cs 19, Shiga toxin inh 44
CCOC(=O)c1cnc2c(-c3ccc(Cl)cc3)cnn2c1C	Cycloheximide cs 14.1
Cc1ccc(S(=O)(=O)c2nnn3c2nc(NCc2cccs2)c2sccc23)cc1C	none (no result: AmpC inh no detg, NS1 inh, Cycloheximide cs, Shiga toxin inh)
O=C(CCn1c(=O)oc2ccccc21)N1CCc2ccccc21	none
CSc1nncn1/N=C/c1ccc2c(c1)OCO2	none
COc1ccc(NC(=O)N2CCC(c3nc(-c4cccs4)no3)CC2)cc1	Cycloheximide cs 19
CC(C)NCCCOc1ccc(Cl)cc1Br	Cycloheximide cs 30.8, Shiga toxin inh 36.4
Nc1nonc1-n1nnc(C(=O)N/N=C/c2ccc(OCc3cccc(Cl)c3)cc2)c1CN1CCCCC1	Cycloheximide cs 26.6
CCOc1cccc(C(=O)Nc2cccc(C(=O)NC(C)(C)C)c2)c1	AmpC detergent inconclusive
Cc1ccccc1NC(=O)COC(=O)c1ccc(S(=O)(=O)N2CCCC2)cc1	none (no result: NS1 inh, Cycloheximide cs, Shiga toxin inh)
Cc1ccc2nc(SCC(=O)Nc3ncccn3)[nH]c2c1	none
CC(C)(C)c1nn(-c2ccccc2)c2[nH]c(=O)c(CNc3ccc4c(c3)OCCO4)cc12	Cycloheximide cs 16
CCC1CCCCN1C(=O)CN1C(=O)c2ccccc2S1(=O)=O (stereo unspecified)	none (no result: NS1 inh, Cycloheximide cs, Shiga toxin inh)
C/C(=N/OCO/N=C(/C)c1ccc(F)cc1)c1ccc(F)cc1	none
O=C(c1cc(COc2ccc(F)cc2F)on1)N1CC2C[C@@H]3CC1C[C@H](C2)C3	Cycloheximide cs 43, Shiga toxin inh 115
COC(=O)CS(=O)(=O)c1nnc([C@H](Cc2ccccc2)NC(=O)OC(C)(C)C)o1	AmpC inh no detg inconclusive, AmpC detergent 35µM
NC(=O)c1ccc(NC(=O)COC(=O)c2c3c(nc4ccccc24)/C(=C\c2cccs2)CCC3)cc1	AmpC inh no detg 3.2µM
O=C(Nc1ccccc1)c1cn2ccccc2n1	none
O=C(NCC(c1ccc2c(c1)OCO2)N1CCOCC1)c1ccc(F)cc1 (stereo unspecified)	none (no result: AmpC inh no detg, NS1 inh, Cycloheximide cs, Shiga toxin inh)
COc1ccc(CN(C(=O)c2cc3ccccc3oc2=O)C2CCCCC2)cc1OC	Cycloheximide cs 48, Shiga toxin inh 65
COc1ccc(C)cc1NC(=O)NNC(=O)c1ccoc1C	Cycloheximide cs active, Shiga toxin inh 31
CCOc1ccc(NC(=O)NC(CC)Cn2nnc3ccccc3c2=O)cc1 (stereo unspecified)	none (no result: AmpC inh no detg, NS1 inh, Cycloheximide cs, Shiga toxin inh)
Cc1ccc(-c2nnc(N3CC(C)OC(C)C3)c3ccccc23)cc1 (stereo unspecified)	AmpC detergent inconclusive (no result: NS1 inh)
O=C(CCCOc1ccc(Cl)cc1Cl)Nc1ccccn1	Shiga toxin inh 54.8
CCC(=O)Nc1ccc(/C(C)=N\NC(=O)c2ccc(C)s2)cc1	Cycloheximide cs 15
CCCCN(C(=O)C(C)N1C(=O)c2ccccc2C1=O)c1c(N)n(CC(C)C)c(=O)[nH]c1=O (stereo unspecified)	AmpC detergent inconclusive (no result: NS1 inh, Cycloheximide cs, Shiga toxin inh)
Cc1cc(C(=O)CN2C(=O)NC3(CCCC3)C2=O)c(C)n1-c1ccc2c(c1)OCO2	none
[O-]c1c[n+](-c2ccc(-[n+]3cc([O-])on3)cc2)no1	Cycloheximide cs 21.3
O=S(=O)(NCc1csc(-c2cccs2)n1)c1cccs1	Cycloheximide cs 18, Shiga toxin inh 53
O=c1ncn(-c2ccccc2F)c2ncccc12	none
N#Cc1cccnc1N1CCC(C(N)=O)CC1	none
Cc1noc(NS(=O)(=O)c2ccc(NC(=O)COc3ccccc3Br)cc2)c1C	none (no result: AmpC inh no detg, NS1 inh, Cycloheximide cs, Shiga toxin inh)
COC(=O)c1ccc(CSc2nnc(Nc3cccc(OC)c3)s2)o1	AmpC detergent inconclusive
COc1ccc(-c2nc(C)ncc2N=Nc2ccccc2)cc1	Cycloheximide cs 20
COc1ccc(-c2csc(NC(=O)c3ccccc3S(C)(=O)=O)n2)cc1	none (no result: NS1 inh)
